Rows were chosen to be rich in hits. Some 1.5% of all compounds tested hit in one or more screens of this group.
NOD2-RIPK2 inh – blocks binding of human NOD2 to RIPK2; O43353; CHO BLA complementation NOD2-RIPK2, CCF4 ratio; inhibition, % at 4.98 µM; 0.38% of 360,000 active; in the data active = inhibition above about 21%;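 also: 0% = vehicle only and 100% = reference blocker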
Target sequence (O43353 whole entry, looked up): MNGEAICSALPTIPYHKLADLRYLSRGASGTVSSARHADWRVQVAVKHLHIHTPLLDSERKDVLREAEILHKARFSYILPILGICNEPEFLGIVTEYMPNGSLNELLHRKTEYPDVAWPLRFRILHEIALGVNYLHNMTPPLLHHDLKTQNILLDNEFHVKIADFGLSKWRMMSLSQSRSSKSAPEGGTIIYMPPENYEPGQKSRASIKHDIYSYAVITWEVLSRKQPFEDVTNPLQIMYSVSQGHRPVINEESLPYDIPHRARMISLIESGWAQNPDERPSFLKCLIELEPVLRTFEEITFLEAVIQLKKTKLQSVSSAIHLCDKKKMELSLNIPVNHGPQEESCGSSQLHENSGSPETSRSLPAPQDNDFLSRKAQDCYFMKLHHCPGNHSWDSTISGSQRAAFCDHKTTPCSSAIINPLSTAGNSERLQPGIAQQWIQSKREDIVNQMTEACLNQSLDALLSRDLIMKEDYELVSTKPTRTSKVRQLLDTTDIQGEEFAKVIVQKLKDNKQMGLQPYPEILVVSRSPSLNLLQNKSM
TLR9-MyD88 inh – blocks human TLR9 binding to MyD88; Q9NR96+Q99836; CHO BLA complementation TLR9-MyD88, CCF4 FRET ratio; 0.21% of 340,000 active; inhibition, % at 4.98 µM;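 active = inhibition above the mean over all tested compounds plus 3 SD, cut at about 21% in these data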;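 also: 0% = DMSO only wells and 100% = clavulanate BLA inhibitor control wells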
TLR4-MyD88 BLA – blocks binding of human TLR4 to MyD88; HeLa CL3-4 TLR4/MyD88 BLA complementation, FRET ratio; inhibition, % at 8.4 µM; 0.18% of 200,000 active; AID 861; in the data active = inhibition above about 25%;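 also: 0% = vehicle and 100% = reference inhibitor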
Myeloid diff 2 – promotes myeloid progenitor differentiation; calls only at 10 µM; 1% of 360,000 active; ER-HoxA9 myeloid progenitors, lysozyme-GFP differentiation, flow cytometry; AID 624256;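 active = normalized GFP-positive differentiation at or above the plate's own cutoff, the solvent-only control mean plus 3 SD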;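 also: cells exposed to compound for four days before flow analysis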
Myeloid diff CP1 – myeloid differentiation induction. shares compounds with Myeloid diff 2. ER-HoxA9 myeloid progenitors, GFP/Mac1 double-positive flow. calls only. 2% of 2,300 active;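 active = share of green or green-and-red cells above 9 and 9% in run 1 or 4 and 3% in run 2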
GFP autofluor – flagged as fluorescent in myeloid differentiation counter-screen; shares compounds with Myeloid diff 2; ER-HoxA9 myeloid progenitors, no estrogen, GFP autofluorescence flow cytometry; vehicle wells 0%, positive control 100%; fluorescence response, % (test concentration not listed); 7.4% of 2,300 active; AID 651707;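 active = over 5% cells positive for green fluorescent reporter, or over 2% positive for both it and APC stain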;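 also: range taken on the double positive population between DMSO and positive control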
Starred values were filed as active, the others as inactive.

N#CCCN1CCN(S(=O)(=O)c2ccc(S(=O)(=O)N3CCCCCC3)cc2)CC1 was read as NOD2-RIPK2 inh -6, TLR9-MyD88 inh -8, TLR4-MyD88 BLA -9 and Myeloid diff 2 inactive.
For COc1ccc(C2C=C(c3ccc(Cl)cc3)Nc3nc(NC(C)=O)nn32)cc1 (stereo not given) the results were TLR4-MyD88 BLA 22.
CCOC(=O)C1(C)CCCN1C(=O)c1ccc2ccccc2c1 (stereo not given) was read as NOD2-RIPK2 inh -9 and Myeloid diff 2 inactive.
Screening CCc1nc2ccc(C(=O)NCc3ccccc3OC)cn2c1N(CC)CCOC returned NOD2-RIPK2 inh 4 and Myeloid diff 2 inactive.
CC(C)Nc1nc(NCCN2CCCC2)c2sc(-c3ccccc3)cc2n1 was read as NOD2-RIPK2 inh 1, Myeloid diff 2 active, Myeloid diff CP1 inactive and GFP autofluor 0.
Screening CCN(CC)c1ccc(/C=N/NC(=O)Nc2ccccc2)cc1 returned NOD2-RIPK2 inh -10, TLR9-MyD88 inh -16, TLR4-MyD88 BLA -15 and Myeloid diff 2 inactive.
Screening COc1ccccc1CNCC(O)(c1ccc(F)cc1)c1ccc(F)cc1 returned NOD2-RIPK2 inh -17, TLR9-MyD88 inh -14 and Myeloid diff 2 inactive.
O=C(OCc1ccccc1)N1CCOCCOCCN(C(=O)OCc2ccccc2)CCOCCOCC1 was read as NOD2-RIPK2 inh 13, TLR9-MyD88 inh 2, TLR4-MyD88 BLA 8, Myeloid diff 2 active, Myeloid diff CP1 inactive and GFP autofluor 0.
`CC(C(=O)N1CCc2ccccc2C1)N1C(=O)c2ccccc2C1=O` (stereo not given) gave NOD2-RIPK2 inh -2, TLR9-MyD88 inh -10, Myeloid diff 2 active, Myeloid diff CP1 inactive and GFP autofluor 0.
`Cc1cc(C)cc(NC(=S)NCC2CCCO2)c1` (stereo not given) gave NOD2-RIPK2 inh 2, TLR9-MyD88 inh -3, TLR4-MyD88 BLA 0, Myeloid diff 2 inactive, Myeloid diff CP1 inactive and GFP autofluor 0.
COc1ccc(-n2c(SCC(N)=O)nnc2-c2ccc(NS(=O)(=O)c3ccc(C)cc3)cc2)cc1 was read as NOD2-RIPK2 inh -4, TLR9-MyD88 inh -12, TLR4-MyD88 BLA 4, Myeloid diff 2 active, Myeloid diff CP1 inactive and GFP autofluor 0.
`COc1cc(NC(=O)N[C@H](C(=O)O)C(C)C)cc(OC)c1` gave NOD2-RIPK2 inh -11, TLR9-MyD88 inh -5, TLR4-MyD88 BLA 3, Myeloid diff 2 active, Myeloid diff CP1 inactive and GFP autofluor 0.
Screening COc1cc2c(cc1OC)C(CNC(=O)C=Cc1ccccc1)C2 (stereo not given) returned NOD2-RIPK2 inh -1, TLR9-MyD88 inh 4 and Myeloid diff 2 inactive.
Screening CCCCN(C)C1=Nc2cccc3cccc1c23 returned NOD2-RIPK2 inh 13, TLR9-MyD88 inh -4, TLR4-MyD88 BLA 4, Myeloid diff 2 active, Myeloid diff CP1 inactive and GFP autofluor 0.
For COc1cc(/C=C/C(=O)OCC(=O)N2CCC(C)CC2)ccc1O the results were NOD2-RIPK2 inh -5, TLR9-MyD88 inh -8 and Myeloid diff 2 inactive.
CCOc1cccc(C(=O)N(Cc2ccco2)C2CCS(=O)(=O)C2)c1 (stereo not given) was read as NOD2-RIPK2 inh 9, TLR9-MyD88 inh 10, TLR4-MyD88 BLA 7 and Myeloid diff 2 inactive.
Screening O=C(NC1CCCCC1)C(c1cccc2ccccc12)n1c(=O)c(-c2ccco2)nc2ccccc21 (stereo not given) returned NOD2-RIPK2 inh 14 and Myeloid diff 2 inactive.
Screening c1ccc(COc2ccc(-c3cc4nc(NCCN5CCOCC5)ccn4n3)cc2)cc1 returned NOD2-RIPK2 inh 2 and Myeloid diff 2 inactive.
`COc1ccc(N2CC(C(=O)OCC(=O)c3ccc(C)cc3)CC2=O)cc1` (stereo not given) gave NOD2-RIPK2 inh -8, TLR9-MyD88 inh 3, TLR4-MyD88 BLA 3, Myeloid diff 2 active, Myeloid diff CP1 inactive and GFP autofluor 0.
`Cc1ccc(C(=O)OCC(=O)c2ccc(Br)cc2)cc1S(=O)(=O)N1CCOCC1` gave NOD2-RIPK2 inh 11, TLR9-MyD88 inh 16 and Myeloid diff 2 inactive.
For CSc1ccc(C(O)c2ncc(-c3ccccc3Cl)[nH]2)cc1 (stereo not given) the results were NOD2-RIPK2 inh -12 and Myeloid diff 2 inactive.
Screening CCC(=O)c1cn(CC(=O)Nc2ccccc2Cl)c2ccccc12 returned NOD2-RIPK2 inh -6, TLR9-MyD88 inh -14, Myeloid diff 2 active, Myeloid diff CP1 inactive and GFP autofluor 2.1*.
`NC(=O)CSc1nnc(-c2cccs2)n1Cc1ccco1` gave NOD2-RIPK2 inh 5, TLR9-MyD88 inh 1 and Myeloid diff 2 inactive.
Screening O=C1c2ccccc2C(c2nnnn2-c2ccc3c(c2)OCCO3)N1C1CC1 (stereo not given) returned NOD2-RIPK2 inh -5 and Myeloid diff 2 inactive.
Screening COc1ccc(NC(=O)C2CCCN2S(=O)(=O)c2ccc3c(c2)C(C)(C)C(=O)N3C)cc1 (stereo not given) returned NOD2-RIPK2 inh 5 and Myeloid diff 2 inactive.
Screening NNC(=O)c1ccc(COc2cccc3ccccc23)o1 returned NOD2-RIPK2 inh -1, TLR9-MyD88 inh 2, Myeloid diff 2 active, Myeloid diff CP1 inactive and GFP autofluor 0.
Screening COc1ccc(NC(=O)N(C)[C@H]2C[C@H]3c4[nH]c5ccc(-c6ccc7c(c6)OCO7)cc5c4CCN3C[C@H]2[C@H](C)O)cc1 returned NOD2-RIPK2 inh 8, TLR9-MyD88 inh 3, Myeloid diff 2 inactive, Myeloid diff CP1 inactive and GFP autofluor 0.
`COc1ccc(C2=NN(C(=O)CSc3nnc(-c4ccccc4F)o3)C(c3ccco3)C2)cc1` (stereo not given) gave NOD2-RIPK2 inh 6, TLR9-MyD88 inh 2, TLR4-MyD88 BLA -7, Myeloid diff 2 inactive, Myeloid diff CP1 inactive and GFP autofluor 0.
Screening CCn1c(=NC(=O)CS(=O)(=O)c2ccc(C)cc2)sc2cccc(OC)c21 returned NOD2-RIPK2 inh -5, TLR9-MyD88 inh -2, Myeloid diff 2 inactive, Myeloid diff CP1 inactive and GFP autofluor 0.
Screening CCCCN1C(=O)c2ccc(C(=O)NC3(C)CCS(=O)(=O)C3)cc2C1=O (stereo not given) returned NOD2-RIPK2 inh -12, TLR9-MyD88 inh -9, Myeloid diff 2 active, Myeloid diff CP1 inactive and GFP autofluor 0.
Cc1ccc(NC(=O)C2CCCN(C3=NS(=O)(=O)c4ccccc43)C2)c(O)c1 (stereo not given) was read as NOD2-RIPK2 inh 2, TLR9-MyD88 inh 10, Myeloid diff 2 active, Myeloid diff CP1 inactive and GFP autofluor 21*.
Screening COCCCNC(=O)c1cc(-c2cccnc2)nc2ccccc12 returned NOD2-RIPK2 inh -1, TLR9-MyD88 inh 2 and Myeloid diff 2 inactive.

Screening results deposited in PubChem BioAssay by several laboratories.
